Reference: PubChem BioAssay (EPA / NIEHS)
More than one record can exist for a structure, and the calls need not agree. Activity calls are given as the source filed them. How the source made its calls: active means hit-call score of the fitted dose curve at least 0.9, where 1 is the maximum; inactive means score below 0.9.

Experiments:
[1] = ATG_E_Box_CIS: Attagene CIS-FACTORIAL HepG2 Assay for human Enhancer Box (E-box) (AID 2282936); details: HepG2 E-box cis-reporter transcription, actives raise or lower the signal
Outline: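 Multiplexed CIS reporter system in transiently transfected HepG2 cells measures native transcription factor activity. Reporter RNA after 24 h exposure is profiled by RT-PCR-capillary electrophoresis.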

[2] = ATG_M_61_CIS: Attagene CIS-FACTORIAL HepG2 Assay for M61 Transcription Factor (Internal Marker) (AID 2282937); details: HepG2 Attagene CIS-FACTORIAL M61 internal marker reporter; actives raise or lower the signal
Outline: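 Human liver HepG2, transient MRTU transfection (cis promoter elements), 24 h compound. Total RNA → oligo(dT) RT → PCR → FAM label → HpaI → CE. Internal background marker; bidirectional fitting, DMSO = baseline.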

[3] = ATG_EGR_CIS: Attagene CIS-FACTORIAL HepG2 Assay for human Early Growth Response 1 (EGR1) (AID 2282938); details: HepG2 Attagene CIS-FACTORIAL EGR reporter mRNA; actives raise or lower the signal
Outline: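 Transient transfection of human HepG2 with multiple cis-regulated reporter units, chemical exposure 24 h, total RNA isolated. Reverse transcription, PCR, fluorescent labelling and capillary electrophoresis quantify reporter transcripts; activity fitted bidirectionally against DMSO.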

[4] = ATG_M_19_CIS: Attagene CIS-FACTORIAL HepG2 Assay for M19 Transcription Factor (Internal Marker) (AID 2282939); details: HepG2 Attagene CIS-FACTORIAL M19 internal marker reporter; actives raise or lower the signal
Outline: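 Background-control endpoint from a multiplexed HepG2 reporter panel. Cells carrying cis-regulated reporter constructs are treated 24 h, then reporter transcripts are amplified, fluorescently labelled and sized by capillary electrophoresis. DMSO defines baseline.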

[5] = ATG_ERE_CIS: Attagene CIS-FACTORIAL HepG2 Assay for Estrogen Response Element (ERE) (AID 2282940); details: HepG2 ERE cis-reporter, Attagene RNA transcript; actives raise or lower the signal
Outline: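 Cells used were human hepatoma HepG2, transfected with multiple reporter transcription units under cis-regulatory promoters. Reporter mRNA, read 24 h post-dosing via fluorescent RT-PCR products on capillary electrophoresis, was fitted bidirectionally relative to DMSO.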

[6] = ATG_Ets_CIS: Attagene CIS-FACTORIAL HepG2 Assay for human Erythroblast Transformation Specific (ETS) (AID 2282941); details: HepG2 ETS cis-reporter transcription, actives raise or lower the signal
Outline: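 After transient cis-reporter transfection, HepG2 cells receive test chemical for 24 h. Reporter mRNA levels, measured by RT-PCR and capillary electrophoresis fluorescence, are analysed bidirectionally relative to the DMSO baseline.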

[7] = molecular target: Hepatocyte nuclear factor 3-beta (Homo sapiens) (UniProt Q9Y261); experiment: ATG_FoxA2_CIS: Attagene CIS-FACTORIAL HepG2 Assay for human Forkhead box A2 (FOXA2) (AID 2282942); details: HepG2 cis-reporter transcription factor activity, 24 h; actives raise or lower the signal
Chain of Hepatocyte nuclear factor 3-beta (Homo sapiens) (Q9Y261 whole entry, looked up): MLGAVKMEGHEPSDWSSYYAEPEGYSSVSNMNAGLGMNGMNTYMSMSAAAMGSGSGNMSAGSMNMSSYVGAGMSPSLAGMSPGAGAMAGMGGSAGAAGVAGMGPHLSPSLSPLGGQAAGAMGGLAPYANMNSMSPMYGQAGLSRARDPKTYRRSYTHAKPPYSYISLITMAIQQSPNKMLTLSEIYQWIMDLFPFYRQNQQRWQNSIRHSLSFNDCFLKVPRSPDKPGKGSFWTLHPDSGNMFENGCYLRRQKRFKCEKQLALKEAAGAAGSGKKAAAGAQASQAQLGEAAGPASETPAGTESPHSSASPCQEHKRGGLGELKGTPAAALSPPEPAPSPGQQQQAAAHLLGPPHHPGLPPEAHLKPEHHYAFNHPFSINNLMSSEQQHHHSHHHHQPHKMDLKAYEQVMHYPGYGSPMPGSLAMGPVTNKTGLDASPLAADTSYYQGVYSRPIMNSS
Outline: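 Transient MRTU transfection of HepG2 liver cells; 24 h treatment; total RNA → oligo(dT) RT → PCR → FAM primer extension → HpaI cut → CE. Bidirectional fit vs DMSO.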

[8] = ATG_FoxO_CIS: Attagene CIS-FACTORIAL HepG2 Assay for human Forkhead box O (FoxO) (AID 2282943); details: HepG2 Attagene cis-reporter, FoxO element, mRNA; actives raise or lower the signal
Outline: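 HepG2 cells transiently transfected with cis-promoter-driven multiple reporter transcription units; 24 h after chemical dosing, reporter mRNA quantified by RT-PCR, fluorescent primer extension, HpaI digestion and capillary electrophoresis. Bidirectional fitting versus DMSO baseline.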

[9] = ATG_GATA_CIS: Attagene CIS-FACTORIAL HepG2 Assay for human GATA Binding Protein (AID 2282944); details: HepG2 GATA cis-element reporter, Attagene multiplex mRNA; actives raise or lower the signal
Outline: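 Endogenous transcription factor activity was captured through cis-promoter-driven reporters in transfected HepG2 cells. After 24 h exposure, reporter transcripts were quantified by RT-PCR with fluorescent capillary electrophoresis, and responses fitted both directions against DMSO.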

[10] = ATG_GLI_CIS: Attagene CIS-FACTORIAL HepG2 Assay for human Zinc Finger Protein GLI1 (AID 2282945); details: HepG2, Attagene cis-factorial reporter mRNA, GLI element; actives raise or lower the signal
Outline: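 HepG2 cells transiently transfected with cis-promoter multiplexed reporter units report endogenous transcription factor activity. After 24 h chemical exposure, reporter mRNA was quantified by RT-PCR, 6-FAM labelling, HpaI digestion and capillary electrophoresis, with bidirectional fitting against DMSO.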

Measured: AC50

C=C(C)C(=O)OCC1CO1 (stereo not given)
inactive: all assays above

CC(C)Nc1ccc(Nc2ccccc2)cc1
active: [1] 54.8 µM
inactive: all other assays above

CC(O)C(F)(F)C(F)(F)F (stereo not given)
inactive: all assays above

O=C(O)C(F)(F)OC(F)(F)C(F)(F)OC(F)(F)F
inactive: all assays above

FC(F)(F)c1ccc(Cl)cc1
inactive: all assays above

CCCCN(CC)C(=O)SCCC
inactive: all assays above

Cc1cccc(N)c1
inactive: all assays above

OCC(F)(F)OC(F)(F)C(F)(F)OC(F)(F)C(F)(F)OC(F)(F)F
inactive: [1] | [2] | [3] | [4] | [5] | [6] | [8] | [9] | [10]
active: [5] 5.62 µM

OCC(F)(F)OC(F)(F)C(F)(F)OC(F)(F)CO
active: [5] 20 µM
inactive: all other assays above

Cn1[nH]nnc1=S
inactive: all assays above

CCOP(=S)(S)OCC
inactive: all assays above

CN(C)C(=O)Cl
inactive: all assays above

CC1(C)CN=C(NN=C(/C=C/c2ccc(C(F)(F)F)cc2)/C=C/c2ccc(C(F)(F)F)cc2)NC1
active: [1] 13.7 µM | [5] 0.303 µM | [7] 11.1 µM
inactive: all other assays above

CC(C)(C)N(NC(=O)c1ccc(Cl)cc1)C(=O)c1ccccc1
inactive: all assays above

c1cc2c3c(cccc3c1)CC2
inactive: all assays above

CCCCC(CC)COC(=O)c1c(Br)c(Br)c(Br)c(Br)c1C(=O)OCC(CC)CCCC (stereo not given)
inactive: all assays above

Cc1ccc2c(c1N)C(=O)c1ccccc1C2=O
active: [5] 5.24 µM
inactive: all other assays above

Cc1ccc([N+](=O)[O-])cc1C
inactive: all assays above

CCCCc1ccc(O)cc1
active: [5] 7.43 µM
inactive: all other assays above

Clc1ccc(Oc2ccccc2)cc1
active: [5] 88.4 µM
inactive: all other assays above

CC(Cc1ccc(OCC(=O)O)cc1)NCC(O)c1csc(C(F)(F)F)n1 (stereo not given)
inactive: all assays above

CCNc1nc(Cl)nc(NC(C)(C)C)n1
active: [5] 8.92 µM
inactive: all other assays above

O=C(O)C1C(C(=O)O)C2(Cl)C(Cl)=C(Cl)C1(Cl)C2(Cl)Cl (stereo not given)
inactive: all assays above

O=c1[nH]c2ccccc2c(=O)o1
inactive: all assays above
